Data taken from PubChem BioAssay.
For some of these results: Entries with a potency or affinity are not part of this list. The source made the active and inactive calls. Unless noted, no rule for the calls is given here.

Assays:
[1] = antimalarial activity against Dd2 strain (AID 2302;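 active = growth inhibition above 50% at the single 2 µM test dose, taken to imply half-maximal potency below 2 µM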;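 also: 0% = DMSO untreated growth and 100% = chloroquine plus artemisinin killed control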); conditions: P. falciparum Dd2 in RBCs, LDH growth readout, 72 h; at 2 µM; active compounds read high
[2] = human hepatoma cell viability loss – ATP luminescence, cytotoxicity control for P. falciparum antimalarial project, primary screen (AID 2303;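 active = inhibition above 50%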;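 also: 0% = DMSO wells and 100% = digitonin-killed cells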); conditions: HepG2 viability, 24-48 h, at 10 µM, active compounds read high
[3] = molecular target: L-lactate dehydrogenase (Plasmodium falciparum (isolate CDC / Honduras)) (UniProt Q27743); experiment: PfLDH activity inhibition – cell lysate, 3D7 strain, counter-screen for P. falciparum growth inhibition project (AID 2304);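 also: 0% = vehicle and 100% = reference inhibitor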; conditions: P. falciparum 3D7 crude extract, LDH APAD/NBT absorbance; at 2 µM; active compounds read high
Sequence of L-lactate dehydrogenase (Plasmodium falciparum (isolate CDC / Honduras)) (Q27743 whole entry, looked up): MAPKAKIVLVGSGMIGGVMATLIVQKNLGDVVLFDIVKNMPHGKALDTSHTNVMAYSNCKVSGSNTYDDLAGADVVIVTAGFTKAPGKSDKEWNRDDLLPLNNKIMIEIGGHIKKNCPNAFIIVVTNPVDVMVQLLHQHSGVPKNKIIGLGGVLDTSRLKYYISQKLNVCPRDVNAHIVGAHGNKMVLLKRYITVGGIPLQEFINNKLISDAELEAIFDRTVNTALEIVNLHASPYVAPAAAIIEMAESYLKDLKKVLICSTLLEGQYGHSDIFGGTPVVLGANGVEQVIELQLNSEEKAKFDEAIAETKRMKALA

[4] = inhibition of 3D7 malaria parasite growth – strain 3D7 (AID 2306);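 also: 0% = DMSO wells and 100% = chloroquine plus artemisinin control wells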; conditions: P. falciparum 3D7 erythrocytic growth, LDH absorbance, 72 h; at 2 µM; active compounds read high
[5] = molecular target: Calcium-dependent protein kinase 1 (Plasmodium falciparum (isolate 3D7)) (UniProt P62344); experiment: PfCDPK1 kinase inhibitors, biochemical, TCAMS library (AID 1159585; cut-off not given, nearly all actives have IC50 up to about 0.98 µM;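 also: inhibitors leave more ATP so luminescence rises with inhibition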); conditions: recombinant PfCDPK1, Kinase-Glo ATP depletion luminescence
Sequence of Calcium-dependent protein kinase 1 (Plasmodium falciparum (isolate 3D7)) (P62344 whole entry, looked up): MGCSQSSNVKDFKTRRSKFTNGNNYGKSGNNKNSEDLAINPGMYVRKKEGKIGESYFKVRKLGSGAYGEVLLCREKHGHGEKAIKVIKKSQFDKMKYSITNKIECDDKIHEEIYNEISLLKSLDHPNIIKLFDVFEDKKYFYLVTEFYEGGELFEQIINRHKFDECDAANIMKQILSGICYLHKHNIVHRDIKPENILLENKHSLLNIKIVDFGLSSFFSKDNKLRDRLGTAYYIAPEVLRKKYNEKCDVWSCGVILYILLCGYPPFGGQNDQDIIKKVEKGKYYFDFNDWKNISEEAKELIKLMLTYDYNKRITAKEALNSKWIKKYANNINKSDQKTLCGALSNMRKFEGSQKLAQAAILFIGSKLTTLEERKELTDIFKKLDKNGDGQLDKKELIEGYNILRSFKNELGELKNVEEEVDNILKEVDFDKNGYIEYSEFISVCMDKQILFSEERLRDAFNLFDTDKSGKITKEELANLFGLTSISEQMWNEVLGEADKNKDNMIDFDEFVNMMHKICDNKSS

[6] = molecular target: Plasmodium falciparum protein kinase 6 (PK6, PF3D7_1337100) (UniProt Q8IDW1); experiment: PfPK6 kinase inhibitors, biochemical, TCAMS library (AID 1159586); conditions: recombinant PfPK6, Kinase-Glo ATP depletion luminescence
Sequence of Plasmodium falciparum protein kinase 6 (PK6, PF3D7_1337100) (Q8IDW1 1-305): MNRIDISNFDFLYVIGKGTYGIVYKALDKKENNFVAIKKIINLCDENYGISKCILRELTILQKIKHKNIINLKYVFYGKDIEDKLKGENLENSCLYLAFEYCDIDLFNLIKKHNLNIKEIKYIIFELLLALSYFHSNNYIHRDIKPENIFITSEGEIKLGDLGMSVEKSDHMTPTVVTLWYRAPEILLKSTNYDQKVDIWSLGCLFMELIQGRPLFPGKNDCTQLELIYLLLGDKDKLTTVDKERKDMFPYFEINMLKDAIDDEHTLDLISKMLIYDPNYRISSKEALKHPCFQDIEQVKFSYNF

[7] = molecular target: Protein kinase 7 (PK7), Plasmodium falciparum 3D7 (PF3D7_0213400) (UniProt Q7YTF7); experiment: inhibition of Plasmodium PK7 catalytic activity – biochemical, TCAMS antimalarial set, Kinase-Glo luminescence (AID 1159587); conditions: recombinant PfPK7, Kinase-Glo ATP depletion luminescence
Sequence of Protein kinase 7 (PK7), Plasmodium falciparum 3D7 (PF3D7_0213400) (Q7YTF7 1-343): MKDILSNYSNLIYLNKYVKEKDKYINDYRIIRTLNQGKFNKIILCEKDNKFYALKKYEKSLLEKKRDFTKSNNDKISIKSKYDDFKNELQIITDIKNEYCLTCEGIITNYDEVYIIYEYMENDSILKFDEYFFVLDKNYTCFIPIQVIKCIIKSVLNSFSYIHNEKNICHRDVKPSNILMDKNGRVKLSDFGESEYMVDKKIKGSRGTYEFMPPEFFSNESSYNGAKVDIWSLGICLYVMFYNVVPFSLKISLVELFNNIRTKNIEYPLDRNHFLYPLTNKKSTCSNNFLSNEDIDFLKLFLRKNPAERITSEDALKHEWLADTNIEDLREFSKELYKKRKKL

[8] = molecular target: Calcium-dependent protein kinase 4 (Plasmodium falciparum (isolate 3D7)) (UniProt Q8IBS5); experiment: PfCDPK4 kinase inhibitors, biochemical, TCAMS library (AID 1159588; cut-off not given, nearly all actives have IC50 up to about 0.91 µM); conditions: recombinant PfCDPK4, Kinase-Glo ATP depletion luminescence
Sequence of Calcium-dependent protein kinase 4 (Plasmodium falciparum (isolate 3D7)) (Q8IBS5 whole entry, looked up): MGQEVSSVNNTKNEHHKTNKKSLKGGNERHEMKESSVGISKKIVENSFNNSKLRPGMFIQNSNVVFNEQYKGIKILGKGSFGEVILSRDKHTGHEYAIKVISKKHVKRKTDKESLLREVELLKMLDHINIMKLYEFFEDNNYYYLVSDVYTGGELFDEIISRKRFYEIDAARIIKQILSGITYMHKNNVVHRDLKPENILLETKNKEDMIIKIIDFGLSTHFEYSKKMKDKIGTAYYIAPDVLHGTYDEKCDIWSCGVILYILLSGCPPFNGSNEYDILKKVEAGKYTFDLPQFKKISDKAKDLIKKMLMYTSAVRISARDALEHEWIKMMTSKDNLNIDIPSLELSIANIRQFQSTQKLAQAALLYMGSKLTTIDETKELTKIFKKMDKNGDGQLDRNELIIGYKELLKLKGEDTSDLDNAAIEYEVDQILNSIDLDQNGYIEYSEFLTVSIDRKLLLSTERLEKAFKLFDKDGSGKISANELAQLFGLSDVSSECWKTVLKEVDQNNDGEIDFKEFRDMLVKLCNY

CCNc1cc(C(=O)N[C@@H](Cc2ccccc2)[C@H](O)CNC(C)(C)Cc2cccc(Cl)c2)cc(N2CCCCS2(=O)=O)c1
active: growth inhibition [1] 74% | growth inhibition [4] 97%
inactive: inhibition [2] 17% | inhibition [3] 3% | outcome [5] | outcome [6] | outcome [7] | outcome [8]

CCCCCCCc1c(C)[nH]c2cc(OC)ccc2c1=O
active: growth inhibition [1] 98% | growth inhibition [4] 99%
inactive: inhibition [2] 5% | inhibition [3] -5% | outcome [5] | outcome [6] | outcome [7] | outcome [8]

COc1cc(F)c2ncc(Cl)c(C(O)CN3CCC(NC(=O)c4ccc5c(c4)NC(=O)CS5)CC3)c2c1 (stereo not given)
active: growth inhibition [1] 68% | growth inhibition [4] 98%
inactive: inhibition [2] 15% | inhibition [3] 1% | outcome [5] | outcome [6] | outcome [7] | outcome [8]

CN1CCN(c2ccnc3ccc(NC(=O)Cc4ccc5ccccc5c4)cc23)CC1
inactive: inhibition [2] 6% | inhibition [3] -2% | outcome [5] | outcome [6] | outcome [7] | outcome [8]
active: growth inhibition [1] 89% | growth inhibition [4] 100%

Cc1c(-c2cccc(C(C)(C)NC3CCN(Cc4ccccc4)CC3)c2)cnc(N)c1C
inactive: growth inhibition [1] 39% | inhibition [2] 14% | inhibition [3] -6% | outcome [5] | outcome [6] | outcome [7] | outcome [8]
active: growth inhibition [4] 100%

Nc1nc(N)c2c(n1)CCC(c1ccccc1)C2 (stereo not given)
active: inhibition [2] 55% | growth inhibition [4] 93%
inactive: growth inhibition [1] -1% | inhibition [3] 1% | outcome [5] | outcome [6] | outcome [7] | outcome [8]

Fc1ccc2nc(-c3ccc(-c4ccc(CN5CCN(CCN6CCOCC6)CC5)cc4)cc3)[nH]c2c1
active: growth inhibition [1] 100% | growth inhibition [4] 101%
inactive: inhibition [2] 38% | inhibition [3] -5% | outcome [5] | outcome [6] | outcome [7] | outcome [8]

COc1ccc(Nc2c3ccc(Cl)cc3nc3ccc(OC)cc23)cc1
active: growth inhibition [1] 99% | growth inhibition [4] 94%
inactive: inhibition [2] 14% | inhibition [3] 3% | outcome [5] | outcome [6] | outcome [7] | outcome [8]

CC(C)N1CCC(N(Cc2ccc(-c3ccc(C(F)(F)F)cc3)cc2)C(=O)Cn2c(CCc3cccc(F)c3F)cc(=O)c3ccccc32)CC1
active: growth inhibition [1] 73% | inhibition [2] 50% | growth inhibition [4] 99%
inactive: inhibition [3] -6% | outcome [5] | outcome [6] | outcome [7] | outcome [8]

c1ccc(CN2CCC(NCc3ccccc3-c3cccc(CNC4CCCC4)c3)CC2)cc1
inactive: inhibition [2] 35% | inhibition [3] 6% | outcome [5] | outcome [6] | outcome [7] | outcome [8]
active: growth inhibition [1] 59% | growth inhibition [4] 101%

CCCC(N)C(=O)NC1CCN(c2c(F)c(N)c3c(=O)c(C(=O)O)cn4c3c2Oc2ccccc2-4)C1 (stereo not given)
active: growth inhibition [1] 98% | inhibition [2] 66% | growth inhibition [4] 98%
inactive: inhibition [3] -5% | outcome [5] | outcome [6] | outcome [7] | outcome [8]

COc1ccc2nccc(N(C)CC3(O)CCC(NCc4ccc5c(n4)NC(=O)CS5)CC3)c2n1 (stereo not given)
inactive: growth inhibition [1] 23% | inhibition [2] 1% | inhibition [3] -1% | outcome [5] | outcome [6] | outcome [7] | outcome [8]
active: growth inhibition [4] 98%

O=C(Cn1nc(Br)nc1[N+](=O)[O-])NCC1CCCCC1
active: growth inhibition [1] 57% | growth inhibition [4] 96%
inactive: inhibition [2] -8% | inhibition [3] -5% | outcome [5] | outcome [6] | outcome [7] | outcome [8]

CCOC(=O)C1CCN(CCCNC(=O)/C(=C/C=C/c2cc3cc(Cl)c(Cl)cc3[nH]2)OC)CC1
inactive: inhibition [2] 23% | inhibition [3] -6% | outcome [5] | outcome [6] | outcome [7] | outcome [8]
active: growth inhibition [1] 78% | growth inhibition [4] 87%

Nc1nc(N)c2c(ccc3c2cnn3S(=O)(=O)N2CCCC2)n1
inactive: growth inhibition [1] 3% | inhibition [3] 2% | outcome [5] | outcome [6] | outcome [7] | outcome [8]
active: inhibition [2] 70% | growth inhibition [4] 93%

Cc1ccc2nc(C)cc(NN=Cc3ccc([N+](=O)[O-])o3)c2c1
active: growth inhibition [1] 99% | growth inhibition [4] 101%
inactive: inhibition [2] 15% | inhibition [3] -4% | outcome [5] | outcome [6] | outcome [7] | outcome [8]

CC1CCC2(CC1)N=C(N)N=C(N)N2OCCCCCCCCO (stereo not given)
inactive: inhibition [2] 2% | inhibition [3] -4% | outcome [5] | outcome [6] | outcome [7] | outcome [8]
active: growth inhibition [1] 87% | growth inhibition [4] 96%

Cc1cc(C)c2oc(-c3cccc(NC(=O)c4ccc([N+](=O)[O-])o4)c3C)nc2c1
active: growth inhibition [1] 67% | growth inhibition [4] 90%
inactive: inhibition [2] -1% | inhibition [3] 0% | outcome [5] | outcome [6] | outcome [7] | outcome [8]

CCC(C)C#Cc1c(C)nc(N)nc1N (stereo not given)
active: inhibition [2] 53% | growth inhibition [4] 96%
inactive: growth inhibition [1] -4% | inhibition [3] 3% | outcome [5] | outcome [6] | outcome [7] | outcome [8]

CC(CN1CCN(C)CC1)C(=O)Nc1cccc(-c2cccc(-c3nc4ccccc4[nH]3)c2)c1 (stereo not given)
inactive: growth inhibition [1] 19% | inhibition [2] 23% | inhibition [3] -3% | outcome [5] | outcome [6] | outcome [7] | outcome [8]
active: growth inhibition [4] 88%

Cc1ccc(F)c(OCC2CCN(c3ncc(C(=O)NC4CC4)cc3Cl)CC2)c1
active: growth inhibition [1] 95% | growth inhibition [4] 96%
inactive: inhibition [2] 9% | inhibition [3] -3% | outcome [5] | outcome [6] | outcome [7] | outcome [8]

O=C(Nc1cccc(N2CCC(NCc3cccnc3)CC2)c1)c1cccc(C(F)(F)F)c1
inactive: growth inhibition [1] 2% | inhibition [2] 26% | inhibition [3] -3% | outcome [5] | outcome [6] | outcome [7] | outcome [8]
active: growth inhibition [4] 98%

CCNc1cc(C(=O)N[C@@H](Cc2ccccc2)[C@H](O)CNCCc2cc(OC)cc(OC)c2)cc(N2CCCCS2(=O)=O)c1
inactive: growth inhibition [1] 28% | inhibition [2] 3% | inhibition [3] 0% | outcome [5] | outcome [6] | outcome [7] | outcome [8]
active: growth inhibition [4] 89%

COc1ccc2ncc(C#N)c(CCN3C[C@H](CNCc4ccccc4)[C@H](O)C3)c2n1
active: growth inhibition [4] 91%
inactive: growth inhibition [1] 24% | inhibition [2] 3% | inhibition [3] 4% | outcome [5] | outcome [6] | outcome [7] | outcome [8]

CCN1CCC(N(Cc2ccc(-c3ccc(C(F)(F)F)cc3)cc2)C(=O)Cn2c(SCc3cccc(F)c3F)cc(=O)c3ccccc32)C1 (stereo not given)
inactive: inhibition [2] 42% | inhibition [3] 5% | outcome [5] | outcome [6] | outcome [7] | outcome [8]
active: growth inhibition [1] 91% | growth inhibition [4] 90%

COc1cccc(NC(=O)Nc2ccc(Nc3nc(C)cc(N4CCCC4)n3)cc2)c1
active: growth inhibition [1] 100% | growth inhibition [4] 101%
inactive: inhibition [2] 28% | inhibition [3] -1% | outcome [5] | outcome [6] | outcome [7] | outcome [8]

OC(CNc1ccnc(Nc2cccc(CCN3CCOCC3)c2)n1)c1ccccc1 (stereo not given)
inactive: growth inhibition [1] 14% | inhibition [2] 34% | inhibition [3] -1% | outcome [5] | outcome [6] | outcome [7] | outcome [8]
active: growth inhibition [4] 102%

COc1cc(Nc2nccc(N3CCC(NC(=O)Nc4cccc(C(C)=O)c4)C3)n2)cc(OC)c1OC (stereo not given)
inactive: growth inhibition [1] 34% | inhibition [2] 8% | inhibition [3] -3% | outcome [5] | outcome [6] | outcome [7] | outcome [8]
active: growth inhibition [4] 91%

CN1CCC(N(Cc2ccc(-c3cnc(NCc4ccccc4)nc3)cc2)S(=O)(=O)c2ccccc2)CC1
inactive: growth inhibition [1] 10% | inhibition [2] 48% | inhibition [3] 1% | outcome [5] | outcome [6] | outcome [7] | outcome [8]
active: growth inhibition [4] 102%

O=C(Cc1ccccc1)NC(CCN1CCC(NC(=O)c2ccc(Cl)cc2)CC1)c1ccc(Cl)c(Cl)c1 (stereo not given)
inactive: growth inhibition [1] 23% | inhibition [2] 17% | inhibition [3] -2% | outcome [5] | outcome [6] | outcome [7] | outcome [8]
active: growth inhibition [4] 85%

COc1ccc(Cn2c(Nc3cccc(C(F)(F)F)c3)nc3cc(C(=O)NC(C)C)cnc32)cc1Cl
inactive: inhibition [2] -6% | inhibition [3] 1% | outcome [5] | outcome [6] | outcome [7] | outcome [8]
active: growth inhibition [1] 81% | growth inhibition [4] 85%

CCCc1cccc(C)c1OCCCON1C(N)=NC(N)=NC1(C)C
active: growth inhibition [1] 96% | inhibition [2] 57% | growth inhibition [4] 95%
inactive: inhibition [3] -2% | outcome [5] | outcome [6] | outcome [7] | outcome [8]

COc1ccc(-c2cccc(NC(=O)c3cccc(Cl)c3)c2)cc1CN1CCCN(C)CC1
inactive: inhibition [2] 20% | inhibition [3] 6% | outcome [5] | outcome [6] | outcome [7] | outcome [8]
active: growth inhibition [1] 99% | growth inhibition [4] 101%

CN(C)CC(O)C(O)(c1ccccc1)c1ccc(F)cc1 (stereo not given)
inactive: growth inhibition [1] 10% | inhibition [2] -10% | inhibition [3] 4% | outcome [5] | outcome [6] | outcome [7] | outcome [8]
active: growth inhibition [4] 93%

N=C(N)c1ccc(NCc2cccc(C(=O)O)c2)cc1
inactive: inhibition [2] 7% | inhibition [3] -2% | outcome [5] | outcome [6] | outcome [7] | outcome [8]
active: growth inhibition [1] 79% | growth inhibition [4] 84%
